In assay [1] the target is Glutathione peroxidase 1 (Homo sapiens) (UniProt P07203). Description: Primary qHTS Assay for Inhibitors of Recombinant Selenoprotein Glutathione Peroxidase 1 (GPX1) (AID 1845191). Further: nearly all actives have a fitted effect of over 65% in size. On activity, negative = inhibition: on the % scale 0 is the no-effect control and ±100 the full control effect. In outline: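 Recombinant GPX1 (10 nM final) was preincubated with compound for 30 min at room temperature, then reacted with 1 mM GSH, 0.5 mM CHP, 0.5 mM NADPH and 100 nM glutathione reductase; NADPH fluorescence (340/450 nm) was read at 0 and 15 min.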
Glutathione peroxidase 1 (Homo sapiens), sequence (P07203 whole entry, looked up): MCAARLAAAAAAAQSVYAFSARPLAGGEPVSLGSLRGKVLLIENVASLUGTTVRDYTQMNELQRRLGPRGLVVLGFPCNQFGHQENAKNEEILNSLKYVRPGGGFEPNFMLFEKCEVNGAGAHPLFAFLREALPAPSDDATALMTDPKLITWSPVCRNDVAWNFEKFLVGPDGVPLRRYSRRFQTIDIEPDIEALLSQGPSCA

Assay [2] addresses Phospholipid hydroperoxide glutathione peroxidase GPX4 (Homo sapiens) (UniProt P36969). The assay can be described thus: Primary qHTS Assay for Inhibitors of Recombinant Selenoprotein Glutathione Peroxidase 4 (GPX4) (AID 1845192). Further: nearly all actives have a fitted effect of over 65% in size. On activity change, negative = inhibition: series mostly up to about 50 µM; on the % scale 0 is the no-effect control and ±100 the full control effect. In a few lines: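 GR-coupled readout: 100 nM GR, 1 mM GSH, 0.5 mM NADPH; NADPH fluorescence (ex 340/em 450 nm) read at t=0 and after 15 min RT. GPX4 200 nM, preincubated 30 min with compound; substrate 0.5 mM CHP.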

In assay [3] the target is Luciferin 4-monooxygenase (Photinus pyralis) (UniProt P08659). The assay can be described thus: Primary firefly luciferase (FLuc) qHTS assay for identification of artifact compounds. (AID 1845220). Further: nearly all actives have a fitted effect of over 60% in size.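 On activity change, negative = inhibition: series mostly up to about 54 µM; plate controls were DMSO vehicle for no effect and no enzyme for full effect.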 In a few lines: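 In this counter-screen for luciferase artifacts, test compounds met substrate (10 uM each luciferin and ATP) before 10 nM enzyme started the reaction. Light output was measured 5 min later.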

Assay [4] can be described thus: Primary fluorescence-based thiol-reactive (MSTI) qHTS assay for identification of artifact compounds. (AID 1845221). Further: nearly all actives have a fitted effect of over 65% in size. Further: potency means the concentration at half of the fitted maximal effect.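 On activity change, negative = thiol reactive: series mostly up to about 54 µM; thiol-reactive compounds lower the probe fluorescence signal.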 In a few lines:
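qHTS titration of compound; 4 uM MSTI, PBS pH 7.4, 2% DMSO; 1 h RT, dark; fluorescence 525/598 nm; normalized to Acetyl-MSTI and MSTI; 4-parameter Hill fit.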

The subject of assay [5] is Nanoluciferase (engineered Oplophorus gracilirostris luciferase). The assay can be described thus: Primary Nanoluciferase (NLuc) qHTS assay for identification of artifact compounds. (AID 1845222).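 Further: NLuc secreted into diluted conditioned medium of S16 cells; series mostly up to about 54 µM; 0% = DMSO and -100% = no enzyme.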 In outline: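 Using secreted nanoluciferase in S16 culture medium (0.22 um filtered, 1:55 dilution), compounds were preincubated 15 min at RT. Signal was generated with Nano-Glo reagent (1:100) over 5 min.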

Assay [6] in a line: Primary redox qHTS assay for identification of artifact compounds. (AID 1845223). Further: potency means the concentration at half of the fitted maximal effect.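 On redox activity (% of DA3003): 0% = DMSO and 100% = reference compound.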 In a few lines: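 Amplex Red (25 uM) and HRP (250 mU/mL) in HBSS, with compounds for 15 min, then 250 uM DTT for 30 min, room temperature, dark. Fluorescence 525/598 nm read; normalized to DMSO and 10 uM DA3003; Hill fit.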

The text below walks through data of PubChem BioAssay (NCATS).

A number with no mark means an inactive call. Inconclusive results are not listed. Activity calls are given as the source filed them. The call rests on the fitted dose curve; in most records, active means well fitted curve in the direction sought with a large enough effect; inconclusive means small, poorly fitted or top-dose-only effect, or another doubt; inactive means no such curve, though single readings can be large; an effect the other way counts as inactive or inconclusive.

Phospholipid hydroperoxide glutathione peroxidase GPX4 (Homo sapiens), sequence (P36969 whole entry, looked up): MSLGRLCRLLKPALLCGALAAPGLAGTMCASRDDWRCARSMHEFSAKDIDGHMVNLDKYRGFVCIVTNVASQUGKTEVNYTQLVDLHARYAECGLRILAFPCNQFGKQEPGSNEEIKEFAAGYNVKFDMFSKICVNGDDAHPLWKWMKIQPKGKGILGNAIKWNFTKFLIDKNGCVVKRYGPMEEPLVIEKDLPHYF

Take `C[C@@H]1O[C@@H](O[C@H]2[C@H](Oc3cc(O)c(C(=O)CCc4ccc(O)cc4)c(O)c3)O[C@H](CO)[C@@H](O)[C@@H]2O)[C@H](O)[C@H](O)[C@H]1O`: the Potency result in assay [1], in assay [2], in assay [3], in assay [4] and in assay [5] was “inactive” each time. For the same compound, in assay [6], the Potency was 10.6 µM (active).
For `Cc1cccc(NC(=O)CN2CCC(c3ccccn3)CC2)c1`, the Potency entry in assay [1], in assay [2], in assay [3], in assay [4], in assay [5] and in assay [6] was “inactive” each time.
`CC1=C2C[C@H]3OC(=O)[C@H](O)[C@@]4(O)[C@@H](C)[C@@H](O)[C@H](O)C([C@@]2(C)[C@H](O)[C@@H](O)C1)[C@@]34C` (stereo not given in full): the Potency result in assay [1], in assay [2], in assay [3], in assay [4], in assay [5] and in assay [6] was “inactive” in each case.
Regarding `CC1(C)C(=O)N2c3ccccc3C(O)(CC(C(=O)O)n3cnc4ccccc4c3=O)C2N1O` (stereo not given), the Potency result in assay [1], in assay [2], in assay [3], in assay [4], in assay [5] and in assay [6] was “inactive” throughout.
In the case of `CC(C)CC(=O)OC[C@@]1(O)C[C@@]23CC[C@H]4[C@@](C)(CCC[C@@]4(C)C(=O)O)[C@@H]2CC[C@@H]1C3`, the Potency result in assay [1], in assay [2], in assay [3], in assay [4], in assay [5] and in assay [6] was “inactive” in each case.
For `C[C@@H]1O[C@@H](O[C@@H]2[C@@H](O)[C@H](O[C@@H]3[C@@H](O)[C@@H](O)[C@H](O[C@H]4[C@H](OC(=O)[C@]56CCC(C)(C)C[C@H]5C5=CCC7[C@@]8(C)C[C@H](O)[C@H](O[C@@H]9O[C@H](C(=O)O)[C@@H](O)[C@H](O)[C@H]9O)[C@@](C)(CO)C8[C@H](O)C[C@@]7(C)[C@]5(C)C[C@H]6O)O[C@@H](CO)[C@@H]4O)O[C@H]3C)OC[C@H]2O)[C@H](O)[C@H](O)[C@H]1O` (stereo not given in full), the Potency result in assay [1] and in assay [2] was “inactive” each time. Moreover, the activity change, negative = inhibition in assay [3] was 2.08% [at 11.6 µM]. Moreover, the activity change, negative = thiol reactive in assay [4] was 382% [at 11.5 µM]. Besides, the activity, negative = inhibition in assay [5] was 4.49% [at 11.6 µM]. Besides, the redox activity (% of DA3003) in assay [6] is 16.5% [at 11.5 µM].
For `CC1(C)CC2C3=CCC4[C@@]5(C)CC[C@H](OC6OCC(O)C(OC7OC(CO)C(O)C(O)C7O)C6O)C(C)(C)C5CC[C@@]4(C)[C@]3(C)C[C@H](O)[C@@]2(CO)[C@H](OC(=O)c2ccccc2)C1` (stereo not given in full), the Potency entry in assay [1] and in assay [2] was “inactive” in each case. In addition, the activity change, negative = inhibition in assay [3] is -8.37% [at 11.6 µM]. Besides, the activity change, negative = thiol reactive in assay [4] was 159% [at 11.5 µM]. In addition, the activity, negative = inhibition in assay [5] is -2.24% [at 11.6 µM]. Moreover, the redox activity (% of DA3003) in assay [6] was -2.38% [at 11.5 µM].
As for `CC1(C(=O)O)CCCC2(C)C3CCC4CC3(CCC12)CC4(O)CO` (stereo not given), the Potency result in assay [1], in assay [2], in assay [3], in assay [4], in assay [5] and in assay [6] was “inactive” in each case.
For `CC12CC(c3ccoc3)OC(=O)C1CCC1(C)C2CCC(O)C1(C)O` (stereo not given), the Potency result in assay [1], in assay [2], in assay [3], in assay [5] and in assay [6] was “inactive” each time. In addition, in assay [4], the Potency was 16.5 µM (active).
Take `CC1C2=CC(=O)OC2(O)CC2C1CCC1C(C)(C)CCC(O)C21C` (stereo not given): the Potency entry in assay [1], in assay [2], in assay [3], in assay [4], in assay [5] and in assay [6] was “inactive” throughout.
For the compound `Nc1ncnc2c1ncn2[C@H]1O[C@@H](C(=O)N2CCN(CC(=O)Nc3cccc4c3CNC4=O)CC2)[C@H](O)[C@@H]1O`, the Potency result in assay [1], in assay [2], in assay [3], in assay [4], in assay [5] and in assay [6] was “inactive” throughout.
As to `Cc1onc(-c2ccccc2Cl)c1C(=O)N(C)c1ccc(Cl)cc1`, the Potency result in assay [1], in assay [2], in assay [3], in assay [4], in assay [5] and in assay [6] was “inactive” each time.
Regarding `CC(C)=CC1C[C@](C)(O)[C@@H]2[C@H]3CCC4[C@@]5(C)CC[C@H](O[C@@H]6OC[C@H](O)[C@H](O[C@@H]7O[C@H](CO[C@@H]8O[C@H](CO)[C@@H](O)[C@H](O)[C@H]8O)[C@@H](O)[C@H](O)[C@H]7O)[C@H]6O[C@@H]6O[C@@H](C)[C@H](O)[C@@H](O)[C@H]6O)C(C)(C)[C@@H]5CC[C@@]4(C)[C@@]34CO[C@@]2(C4)O1` (stereo not given in full), the Potency result in assay [1] and in assay [2] was “inactive” in each case. In assay [3], the outcome is “inactive [at 11.6 µM]”. The activity change, negative = thiol reactive in assay [4] is 458% [at 11.5 µM]. In addition, in assay [5], the activity, negative = inhibition is 4.79% [at 11.6 µM]. In addition, in assay [6], the redox activity (% of DA3003) was 14.6% [at 11.5 µM].
For the compound `FC(F)(F)c1nnc2c(Sc3ccccc3)nc3ccc(Cl)cc3n12`, the Potency entry in assay [1], in assay [2], in assay [3], in assay [4], in assay [5] and in assay [6] was “inactive” throughout.
`COc1ccc(C(=O)OC2C3C=COC(OC4OC(CO)C(O)C(O)C4O)C3C3(CO)OC23)cc1OC` (stereo not given): the Potency entry in assay [1], in assay [2], in assay [3], in assay [5] and in assay [6] was “inactive” each time. For the same compound, the Potency in assay [4] was 4.12 µM (active).
On to `O=C(OCc1ccccc1O[C@@H]1O[C@H](CO)[C@@H](O)[C@H](O)[C@H]1O)C1(O)C=CCCC1O` (stereo not given in full), for which the Potency entry in assay [1], in assay [2], in assay [3], in assay [5] and in assay [6] was “inactive” each time. The Potency in assay [4] is 5.82 µM (active).
Take `Cc1cc(Cn2cnc3c2CC(C(=O)O)N(C(=O)C(c2ccccc2)c2ccccc2)C3)ccc1N(C)C` (stereo not given): the Potency result in assay [1], in assay [2], in assay [3], in assay [4], in assay [5] and in assay [6] was “inactive” each time.
As for `CC(=O)OCC1OC(O[C@H]2CC[C@@]3(C)C(CC[C@]4(C)C3CC=C3[C@@H]5CC(C)(C)CC[C@]5(C(=O)O)CC[C@]34C)[C@]2(C)CO)C(O)C(O)C1OC1OC(C)C(O)C(OC2OCC(O)C(O)C2O)C1O` (stereo not given in full), the Potency entry in assay [1] and in assay [2] was “inactive” in each case. The outcome in assay [3] was “inactive [at 11.6 µM]”. For the same compound, the activity change, negative = thiol reactive in assay [4] was 307% [at 11.5 µM]. Moreover, in assay [5], the activity, negative = inhibition is 3.41% [at 11.6 µM]. Also, the redox activity (% of DA3003) in assay [6] was -4.45% [at 11.5 µM].
As for `O=C(/C=C/c1ccc(O)c(O)c1)OC[C@H]1O[C@@H](OC2CCCCC2O)[C@H](O)[C@@H](O)[C@@H]1O` (stereo not given in full), the Potency result in assay [1], in assay [2], in assay [3], in assay [5] and in assay [6] was “inactive” throughout. In assay [4], the Potency is 1.16 µM (active).
For `C[C@]1(O)CC[C@@H]2C(C(=O)O)=CO[C@@H](O[C@@H]3O[C@H](COC(=O)/C=C/c4ccc(O)c(O)c4)[C@@H](O)[C@H](O)[C@H]3O)[C@@H]21`, the Potency entry in assay [1], in assay [2], in assay [3], in assay [5] and in assay [6] was “inactive” each time. Also, the Potency in assay [4] was 3.27 µM (active).
